Assay outcomes as filed in PubChem.
ERAP1 inh – ERAP1 (human) enzyme inhibition; hit rate 0.15% among 340,000; Q9NZ08; inhibition, % at 10.7 µM; recombinant ERAP1, Leu-AMC fluorescence, 60 min;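 active = mean replicate inhibition of at least 30%, or all replicates individually reaching that 30% level; inactive = mean below 30% and not every replicate reaching it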;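 also: 0% = neutral control wells and 100% = L-leucinethiol positive control wells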
ERp5 inh – ERp5 (human) disulfide isomerase inhibition | Q15084 | ERp5 insulin aggregation, absorbance 650 nm, 90 min | inhibition, % at 9.99 µM | hit rate 0.05% among 350,000 | AID 651711;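 active = mean replicate inhibition above about 25%, with every replicate also reaching it, limit read from the data, passing the limit was not always enough; inconclusive = only one of those two criteria met; inactive = neither criterion met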
MLL AF4-AF9 inh – MLL-AF4/AF9 protein interaction inhibition | P42568 | AlphaScreen, biotin-AF4 peptide binding to FLAG-AF9 | inhibition, % at 10 µM | hit rate 0.47% among 350,000;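 active = every replicate reaching a set inhibition limit, whatever the replicate mean, cut at about 25% in these data; inconclusive = mean inhibition reaches that limit but some replicates miss it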;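 also: 0% = plate neutral control median and 100% = total signal loss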
Target sequence (P42568 whole entry, looked up): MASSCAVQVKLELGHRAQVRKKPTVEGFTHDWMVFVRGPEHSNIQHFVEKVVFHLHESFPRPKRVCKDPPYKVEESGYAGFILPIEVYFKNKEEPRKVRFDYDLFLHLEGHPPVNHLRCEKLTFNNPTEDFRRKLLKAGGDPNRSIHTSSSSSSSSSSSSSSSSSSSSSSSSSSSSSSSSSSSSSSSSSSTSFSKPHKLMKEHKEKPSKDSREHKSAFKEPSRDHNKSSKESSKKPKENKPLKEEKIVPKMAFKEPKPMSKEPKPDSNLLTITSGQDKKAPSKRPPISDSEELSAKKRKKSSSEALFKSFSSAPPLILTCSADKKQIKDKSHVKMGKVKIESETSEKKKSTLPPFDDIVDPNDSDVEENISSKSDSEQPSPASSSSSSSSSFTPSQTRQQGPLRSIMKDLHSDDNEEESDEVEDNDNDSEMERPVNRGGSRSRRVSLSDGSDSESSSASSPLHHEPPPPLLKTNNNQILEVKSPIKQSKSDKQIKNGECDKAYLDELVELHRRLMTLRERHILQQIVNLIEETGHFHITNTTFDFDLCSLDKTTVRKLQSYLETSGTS
PDI inh – PDI (human) enzyme inhibition. P07237. hit rate 0.052% among 350,000. PDI insulin aggregation turbidity, A650, 90 min. inhibition, % at 10 µM;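 active = mean inhibition across replicates of 30% or more, whatever share of single replicates reach that level; inconclusive = mean inhibition below 30% while every single replicate reaches 30%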
DENV2 CPE – inhibitors of DENV2 cytopathic effect. hit rate 1.7% among 350,000. CPE inhibition, % at 9.99 µM. DENV2-infected cells, cytopathic effect rescue, plate reader; in the data active = CPE inhibition above about 20%, passing the limit was not always enough; inconclusive = no clear call, values can overlap the other calls; tested in BHK-21 cells;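 also: 0% = median of neutral control wells and 100% = median of positive control wells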
Starred values were filed as active, the others as inactive; ? = inconclusive; . = no result shown. An excerpt weighted towards active compounds, which were near 1.8% of everything screened.

SMILES | ERAP1 inh | ERp5 inh | MLL AF4-AF9 inh | PDI inh | DENV2 CPE
COCCNC(=O)C[C@H]1CC[C@@H]2[C@H](COc3ccc(NC(=O)Nc4ccccc4)cc3C(=O)N2C)O1 | 1 | -6 | -1 | . | 10
CCC(=O)N1CC[C@H]2[C@H](CO)Nc3ccc(C#Cc4ccc(OC)cc4)cc3[C@H]21 | 2 | 1 | 26* | . | 56*
O=C(c1cnccn1)N1CC[C@@H]2[C@H](CO)Nc3ccc(-c4ccccc4F)cc3[C@@H]21 | 1 | -2 | -9 | . | ?
COc1ccc(S(=O)(=O)N(C)C[C@H]2OCCCC[C@@H](C)Oc3ccc(NS(=O)(=O)c4ccccc4)cc3C(=O)N([C@@H](C)CO)C[C@H]2C)cc1 | -3 | 0 | 1 | . | 56*
Cc1ccc(S(=O)(=O)Nc2ccc3c(c2)C(=O)N([C@H](C)CO)C[C@H](C)[C@@H](CN(C)C(=O)Nc2cccc4ccccc24)O3)cc1 | 1 | -3 | 7 | . | 41*
COc1ccc(COCC23N=C4SCC(=O)N4[C@H](c4ccccc4O2)[C@H]3CO)cc1 | 0 | 2 | -2 | . | 26*
CCNC(=O)C[C@@H]1CC[C@@H]2[C@H](COc3ccc(NC(=O)c4cscn4)cc3C(=O)N2C)O1 | 1 | -19 | -2 | . | 24*
CCN1CCN(C(c2ccc(C(F)(F)F)cc2)c2ccc3cccnc3c2O)CC1 (configuration not stated) | 2 | 1 | 85* | 8 | -2
COC(=O)C1=C(C)N(Cc2ccc(F)cc2)C(=S)NC1c1cccc(F)c1 (configuration not stated) | 3 | 2 | . | . | 6
C[C@@H]1CCCCO[C@@H](CN(C)C(=O)c2ccccc2)[C@H](C)CN([C@H](C)CO)C(=O)c2cc(NC(=O)c3ccccc3)ccc2O1 | 1 | -1 | 0 | . | 0
C[C@H]1CN([C@@H](C)CO)S(=O)(=O)c2ccc(C3=CCCC3)cc2O[C@H]1CN(C)C(=O)C1CCC1 | 0 | 4 | -4 | . | 21*
COc1ccc(NC(=O)c2cc3ccccc3cc2O)cc1 | 2 | 2 | -2 | 7 | 46*
CO[C@H]1CN(C)C(=O)c2ccc(NC(=O)Nc3c(C)noc3C)cc2OC[C@H](C)N(CC2CC2)C[C@@H]1C | -2 | 4 | 0 | . | 15
C/C=C/c1ccc([C@@H]2[C@H](C#N)N(c3nc(CC)cs3)[C@H]2CO)cc1 | -2 | 0 | 2 | . | 13
COc1cc(CN2CCCC(C(=O)c3ccc(C(C)(C)C)cc3)C2)cc(OC)c1O (configuration not stated) | -1 | 3 | 14 | 3 | 26*
C[C@@H](C(=O)N(C)C[C@H]1OCc2ccccc2-c2ccccc2C(=O)N([C@@H](C)CO)C[C@@H]1C)c1ccccc1 | 4 | 6 | -1 | . | -1
C[C@@H]1CCCCO[C@@H](CN(C)Cc2ccncc2)[C@H](C)CN([C@@H](C)CO)C(=O)c2cc(NC(=O)CCCCCC(=O)Nc3ccccc3N)ccc2O1 | -1 | 6 | -10 | . | 10
CCS(=O)(=O)Nc1ccc2c(c1)C(=O)N(C)C[C@H](OC)[C@H](C)CN[C@H](C)CO2 | 0 | 3 | -2 | . | 21*
CCC(=O)NC(c1ccc(C)cc1)c1ccc2cccnc2c1O (configuration not stated) | -3 | 1 | 0 | 0 | -1
CNC[C@@H]1Oc2ccc(NS(=O)(=O)c3ccc(C)cc3)cc2CC(=O)N([C@@H](C)CO)C[C@H]1C | -1 | -1 | -3 | . | 13
CCOC(=O)CSc1nnc([C@H](Cc2ccccc2)NC(=O)OC(C)(C)C)o1 | . | . | . | -5 | .
Cc1noc(C)c1NC(=O)N(C)C[C@@H]1Oc2cc(C#CCC(C)C)ccc2S(=O)(=O)N([C@H](C)CO)C[C@H]1C | 1 | 7 | 30* | . | ?
CO[C@@H]1CN(C)C(=O)c2ccc(NC(=O)c3cccc(F)c3)cc2OC[C@H](C)NC[C@H]1C | -2 | -3 | -4 | . | 17
O=C(C[C@H]1CC[C@@H]2[C@H](COC[C@@H](O)CN2Cc2cccc(Cl)c2)O1)N1CCOCC1 | 0 | -20 | 0 | . | -12
O=C(CCc1c[nH]c2ccccc12)OCc1cccc([N+](=O)[O-])c1 | -1 | 1 | 7 | -5 | 27*
SMILES | ERAP1 inh | ERp5 inh | MLL AF4-AF9 inh | PDI inh | DENV2 CPE
O=C(C[C@@H]1C=C[C@@H](NC(=O)C2CCOCC2)[C@@H](CO)O1)NCC1CCCCC1 | 1 | 7 | -1 | . | -1
COCCOC(=O)N1C(=O)[C@@]2(c3cc(C#CCC(C(=O)OC)C(=O)OC)ccc31)[C@H](c1ccccc1OCCO)N1[C@H](c3ccccc3)[C@H](c3ccccc3)OC(=O)[C@H]1[C@@H]2C(=O)NC[C@H](O)c1ccccc1 | 2 | 0 | -2 | . | 30*
C[C@@H]1CN([C@H](C)CO)S(=O)(=O)c2ccc(C#Cc3ccncc3)cc2O[C@@H]1CN(C)C(=O)C1CC1 | -1 | 3 | 0 | . | 30*
O=C(OCc1cn([C@H]2CN(C(=O)C3CCCCC3)[C@@H](c3ccccc3)C[C@@H]2O)nn1)c1ccccc1 | -2 | 2 | -3 | 2 | 25*
CCCC(=O)OC[C@H]1CN(C2CCCC2)S(=O)(=O)c2c(F)cccc2O1 | -5 | 0 | -4 | . | 49*
C/C=C/c1ccc2c(c1)O[C@@H](CN(C)S(=O)(=O)c1ccc(C)cc1)[C@@H](C)CN([C@@H](C)CO)S2(=O)=O | 0 | 0 | 6 | . | 3
CCOC(=O)c1cc(CC)sc1NC(=O)CC1Sc2ccc(C(F)(F)F)cc2NC1=O (configuration not stated) | . | . | . | -1 | .
CCNC(=O)C[C@@H]1CC[C@@H]2[C@H](COC[C@@H](O)CN2C(=O)C2CCCC2)O1 | 1 | 4 | -3 | . | -12
NC(Cc1ccc(F)cc1)c1csc(Nc2cc(NCc3ccco3)ncn2)n1 (configuration not stated) | 3 | 1 | 7 | -9 | 13
CO[C@@H]1CN(C)C(=O)c2ccc(NC(=O)c3cc(C)on3)cc2OC[C@@H](C)NC[C@@H]1C | 2 | 0 | -5 | . | 2
COc1ccc(S(=O)(=O)N2CC[C@@H]3[C@H]2c2cc(C#Cc4ccccc4OC)ccc2N[C@@H]3CO)cc1 | 1 | -5 | 1 | . | 46*
CCCC(=O)Nc1ccc2c(c1)OC[C@@H](C)NC[C@H](C)[C@@H](OC)CN(C)C2=O | . | 0 | -5 | . | 12
CCS(=O)(=O)Nc1ccc2c(c1)C(=O)N(C)C[C@@H](OC)[C@@H](C)CN[C@H](C)CO2 | 1 | 4 | -1 | . | 55*
CN1C2CCC1/C(=C\c1ccc(F)cc1)C(=O)/C2=C/c1ccc(F)cc1 | . | . | . | -6 | .
CCCNC(=O)N1C[C@@H](C)[C@H](OC)CN(C)C(=O)c2ccc(NC(=O)C3CCC3)cc2OC[C@@H]1C | . | 1 | 0 | . | 1
COc1ccccc1C#Cc1ccc2c(c1)[C@@H]1[C@@H](CCN1C(=O)Cc1ccccc1)[C@H](CO)N2 | 1 | 1 | 4 | . | 42*
CCN(C(=O)COC(=O)c1cc(=O)[nH]c2ccccc12)c1c(N)n(Cc2ccccc2)c(=O)[nH]c1=O | 0 | 2 | -11 | 9 | 65*
O=C(C[C@@H]1CC[C@@H]2[C@H](COC[C@H](O)CN2Cc2ccc(F)cc2)O1)N1CCc2ccccc2C1 | 2 | -6 | 1 | . | 2
C[C@@H]1CCCCO[C@@H](CN(C)Cc2ccc3c(c2)OCO3)[C@H](C)CN([C@@H](C)CO)C(=O)c2cc(NC(=O)Nc3ccc(C(F)(F)F)cc3)ccc2O1 | -2 | -5 | 3 | . | -33
O=C(CSc1nc(=O)[nH]c2c1CCCC2)Nc1ccc(F)cc1F | -3 | 0 | 0 | -3 | 41*
Cc1noc(C)c1S(=O)(=O)Nc1ccc2c(c1)CC(=O)N([C@H](C)CO)C[C@@H](C)[C@H](CN(C)Cc1ccccc1)O2 | -1 | -4 | -1 | . | 22*
